Screens: PubChem, Broad Institute
FadD28 binding = M. tuberculosis FadD28 bisubstrate binding inhibition. FadD28 bisubstrate probe binding, fluorescence polarization. AID 588549. hit rate 0.22% among 360,000. inhibition, % at 12.5 µM; in the data active means inhibition above about 8.5%, passing the limit was not always enough; inconclusive means no clear call, values can overlap the other calls
PfHsp40 yeast = restores yeast growth despite PfHsp40 toxicity | S. cerevisiae expressing PfHsp40, growth rescue, ATP luminescence | growth rescue, % at 12.5 µM | hit rate 0.68% among 340,000; in the data active means growth rescue above about 28%, passing the limit was not always enough; inconclusive means no clear call, values can overlap the other calls;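 further: yeast W303a lacking pdr1 and pdr3 grown in galactose medium; growth measured after three days at 30 °C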
Mtb BioA inh = blocks M. tuberculosis BioA enzyme activity; hit rate 0.096% among 360,000; inhibition, % at 9.99 µM; purified M. tuberculosis BioA enzyme, plate reader; in the data active means inhibition above about 40%; inconclusive means no clear call, values can overlap the other calls
TcdB GH inh = blocks C. difficile toxin B glycohydrolase activity; P18177; TcdB glycohydrolase enzymatic assay, plate reader; inhibition, % at 9.99 µM; hit rate 0.24% among 350,000; AID 652162; in the data active means inhibition above about 10%
Target sequence (P18177 whole entry, looked up): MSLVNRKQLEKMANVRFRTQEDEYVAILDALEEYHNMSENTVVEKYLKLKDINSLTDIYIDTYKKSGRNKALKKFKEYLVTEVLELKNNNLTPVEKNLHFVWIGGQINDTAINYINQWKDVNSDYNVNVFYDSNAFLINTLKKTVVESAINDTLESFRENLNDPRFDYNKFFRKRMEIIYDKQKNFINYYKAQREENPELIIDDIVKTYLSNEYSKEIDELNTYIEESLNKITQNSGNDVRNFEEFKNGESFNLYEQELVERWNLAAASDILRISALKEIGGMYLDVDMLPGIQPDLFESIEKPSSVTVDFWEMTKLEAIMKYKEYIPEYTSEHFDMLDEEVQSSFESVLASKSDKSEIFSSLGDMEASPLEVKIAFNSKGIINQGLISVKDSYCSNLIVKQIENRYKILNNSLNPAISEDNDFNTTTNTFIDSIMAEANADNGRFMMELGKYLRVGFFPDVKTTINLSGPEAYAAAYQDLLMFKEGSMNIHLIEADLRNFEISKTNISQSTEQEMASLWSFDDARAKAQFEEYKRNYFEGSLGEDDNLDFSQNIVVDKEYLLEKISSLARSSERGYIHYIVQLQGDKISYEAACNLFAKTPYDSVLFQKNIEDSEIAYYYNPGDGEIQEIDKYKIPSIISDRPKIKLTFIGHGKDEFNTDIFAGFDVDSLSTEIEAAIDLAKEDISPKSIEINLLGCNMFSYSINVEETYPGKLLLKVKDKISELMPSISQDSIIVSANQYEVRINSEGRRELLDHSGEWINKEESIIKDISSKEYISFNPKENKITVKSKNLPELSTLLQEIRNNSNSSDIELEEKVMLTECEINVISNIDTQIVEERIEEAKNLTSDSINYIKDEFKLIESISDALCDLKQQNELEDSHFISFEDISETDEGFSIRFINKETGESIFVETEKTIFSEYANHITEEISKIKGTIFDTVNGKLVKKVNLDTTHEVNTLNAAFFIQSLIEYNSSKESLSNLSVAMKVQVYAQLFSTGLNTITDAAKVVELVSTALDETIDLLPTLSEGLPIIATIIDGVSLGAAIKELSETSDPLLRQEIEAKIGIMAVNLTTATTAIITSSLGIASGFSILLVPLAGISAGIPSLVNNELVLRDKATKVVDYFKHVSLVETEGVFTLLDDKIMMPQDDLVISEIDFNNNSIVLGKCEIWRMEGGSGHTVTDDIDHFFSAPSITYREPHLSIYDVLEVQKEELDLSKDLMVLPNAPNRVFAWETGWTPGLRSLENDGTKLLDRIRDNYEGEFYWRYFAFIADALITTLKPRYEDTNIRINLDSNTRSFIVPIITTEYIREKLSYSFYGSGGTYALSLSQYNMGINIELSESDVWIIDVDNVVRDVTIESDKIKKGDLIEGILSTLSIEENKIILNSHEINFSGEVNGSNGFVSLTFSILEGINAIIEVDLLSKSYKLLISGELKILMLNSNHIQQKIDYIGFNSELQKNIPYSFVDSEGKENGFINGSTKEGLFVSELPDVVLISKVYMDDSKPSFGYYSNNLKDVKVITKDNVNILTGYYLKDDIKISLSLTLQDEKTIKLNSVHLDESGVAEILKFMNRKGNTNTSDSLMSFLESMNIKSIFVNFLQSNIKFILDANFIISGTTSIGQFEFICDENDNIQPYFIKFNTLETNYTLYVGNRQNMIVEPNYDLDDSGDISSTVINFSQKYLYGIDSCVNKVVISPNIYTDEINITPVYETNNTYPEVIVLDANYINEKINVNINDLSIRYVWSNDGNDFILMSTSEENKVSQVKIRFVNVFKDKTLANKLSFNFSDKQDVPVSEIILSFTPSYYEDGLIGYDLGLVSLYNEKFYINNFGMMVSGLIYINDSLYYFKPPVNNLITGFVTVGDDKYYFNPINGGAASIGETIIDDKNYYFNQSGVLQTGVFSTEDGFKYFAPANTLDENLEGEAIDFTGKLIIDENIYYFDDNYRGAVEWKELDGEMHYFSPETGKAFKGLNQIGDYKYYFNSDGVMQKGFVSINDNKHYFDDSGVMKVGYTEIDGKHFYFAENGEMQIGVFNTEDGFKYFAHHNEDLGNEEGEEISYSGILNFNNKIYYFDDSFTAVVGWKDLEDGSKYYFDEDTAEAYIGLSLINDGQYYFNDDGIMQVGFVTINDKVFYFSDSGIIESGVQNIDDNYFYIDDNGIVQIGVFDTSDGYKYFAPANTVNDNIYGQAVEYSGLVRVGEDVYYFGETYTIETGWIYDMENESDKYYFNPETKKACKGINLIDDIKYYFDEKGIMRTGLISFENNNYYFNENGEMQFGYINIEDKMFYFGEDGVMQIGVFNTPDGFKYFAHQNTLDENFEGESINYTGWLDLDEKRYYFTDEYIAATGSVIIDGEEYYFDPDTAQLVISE
PrP 5UTR inh = inhibition of PrP 5' UTR reporter expression. cell-based PrP 5' UTR mRNA reporter, plate reader. inhibition, % (no concentration beside the values). hit rate 0.35% among 340,000. AID 488862; in the data active means inhibition above about 52%; further: 0 = median of the neutral control wells
PrP UTR cherry = prion 5' UTR mRNA inhibition, cherry-pick retest; shares compounds with PrP 5UTR inh; cell-based prion protein 5' UTR reporter, plate reader; inhibition, % at 2.5 µM; hit rate 48% among 1,100; AID 504592; in the data active means inhibition above about 54%; inconclusive means no clear call, values can overlap the other calls
An asterisk follows results filed as active. A selection: hits, their analogues and other compounds. The true share with any hit is near 1.1%.

For CC(C)CCCCCCCCCCCCC(=O)NCC(=O)NC1C(C)OC(Nc2ncnc3nc[nH]c23)C(O)C1O (centres undefined) the results were FadD28 binding -3, PfHsp40 yeast -1, TcdB GH inh -1, PrP 5UTR inh 75* and PrP UTR cherry 77*.
For NC(=O)c1nsc(C(=O)N(CC(=O)NCc2ccc3c(c2)OCO3)C2CCCC2)c1N the results were FadD28 binding -3, PfHsp40 yeast 0, Mtb BioA inh 0, PrP 5UTR inh 76* and PrP UTR cherry -16.
Screening S=C(NCc1ccc(Cl)cc1)Nc1ccc(Cl)cc1Cl returned FadD28 binding 2, PfHsp40 yeast -1, TcdB GH inh 1 and PrP 5UTR inh -22.
For Cc1ccc(C(=O)O/N=C(\N)c2ccccc2)c(Cl)c1 the results were FadD28 binding -3, PfHsp40 yeast 0, Mtb BioA inh 0, TcdB GH inh 0, PrP 5UTR inh 56* and PrP UTR cherry 55*.
For C[C@@H]1CN([C@@H](C)CO)C(=O)c2cc(NC(=O)CCC(F)(F)F)ccc2O[C@@H](C)CCCCO[C@@H]1CN(C)S(=O)(=O)c1cn(C)cn1 the results were Mtb BioA inh 0 and TcdB GH inh 0.
For Cc1ccc(S(=O)(=O)N(C)C[C@@H]2Oc3ccc(NS(=O)(=O)c4ccc(F)cc4)cc3C(=O)N([C@H](C)CO)C[C@@H]2C)cc1 the results were Mtb BioA inh -1.
For C=C1CC(Cn2cc(Br)c(=O)[nH]c2=O)(c2ccc(-c3ccccc3)cc2)OC1=O (centres undefined) the results were FadD28 binding -2, PfHsp40 yeast 4, TcdB GH inh 6, PrP 5UTR inh 61* and PrP UTR cherry 72*.
For C=CCn1c(C)cc(C(=O)CN2C(=O)c3ccccc3S2(=O)=O)c1C the results were FadD28 binding -3, PfHsp40 yeast -3, Mtb BioA inh -1, PrP 5UTR inh 92* and PrP UTR cherry 92*.
Screening CO[C@@H]1CN(C)C(=O)c2ccc(NC(C)=O)cc2OC[C@@H](C)N(Cc2ccccc2C(=O)O)C[C@H]1C returned Mtb BioA inh 0 and TcdB GH inh -1.
O=C1NC2C(=CC(O)C(O)C2O)c2cc3c(c(O)c21)OCO3 (centres undefined) was read as FadD28 binding -1, PfHsp40 yeast 0, TcdB GH inh 1, PrP 5UTR inh 88* and PrP UTR cherry 95*.
Screening Cc1nn(Cc2c(Cl)cccc2Cl)c(C)c1NC(=O)CCCn1nc(C)c([N+](=O)[O-])c1C returned FadD28 binding -2, PfHsp40 yeast -1 and PrP 5UTR inh -8.
Screening CC(C)(C)c1ccc(C(=O)N2CCCCCC2=O)cc1 returned FadD28 binding -1, PfHsp40 yeast 2, Mtb BioA inh -1, PrP 5UTR inh 59* and PrP UTR cherry inconclusive.
`COc1ccc(CC(=O)OCC(=O)N2CCN(S(=O)(=O)c3ccc(C)cc3C)CC2)cc1` gave FadD28 binding -3, PfHsp40 yeast -2, Mtb BioA inh 0, TcdB GH inh 0, PrP 5UTR inh 88* and PrP UTR cherry -12.
Screening CN1CCN(C(=O)C[C@@H]2C[C@@H]3c4cc(NC(=O)c5ccc6c(c5)OCO6)ccc4O[C@@H]3[C@@H](CO)O2)CC1 returned Mtb BioA inh -4 and TcdB GH inh 3.
COc1cc(CC(=O)N(c2ccccc2)c2nc(C)cs2)cc(OC)c1OC was read as FadD28 binding 1, PfHsp40 yeast 1, TcdB GH inh -1, PrP 5UTR inh 61* and PrP UTR cherry -8.
For CC(C)C#Cc1cnc2c(c1)C(=O)N([C@H](C)CO)C[C@H](C)[C@@H](CN(C)S(=O)(=O)c1cn(C)cn1)O2 the results were Mtb BioA inh 0 and TcdB GH inh -1.
For CC(=NNC(=S)Nc1ccccc1)c1ccccn1 the results were FadD28 binding -2 and TcdB GH inh -11.
CCOC(=O)C1=CN(CC2CCCCC2)CCC1=O was read as FadD28 binding -2, PfHsp40 yeast 0, Mtb BioA inh 0, TcdB GH inh 0, PrP 5UTR inh 84* and PrP UTR cherry 14.
For CCN1C(=O)/C(=C/N(C)C)c2ccccc21 the results were FadD28 binding 0, PfHsp40 yeast 0, Mtb BioA inh 0 and PrP 5UTR inh 2.
`O=C(NCCc1ccc(Cl)cc1)C1CCN(S(=O)(=O)N2CCCC2)CC1` gave FadD28 binding -3, PfHsp40 yeast 0, Mtb BioA inh -2 and PrP 5UTR inh -14.
